# Experimental data as given in PubChem BioAssay AID651621 (National Center for Advancing Translational Sciences (NCATS), 2012).
# Active and inactive are the calls of the source.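 The calls were made as follows: active = inhibition of 60% or more at 11 µM; inconclusive = inhibition from 30% up to under 60% at 11 µM; inactive = inhibition below 30% at 11 µM.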
# Biological target: Ubiquitin carboxyl-terminal hydrolase 1 (Homo sapiens) + WD repeat-containing protein 48 (Homo sapiens) (UniProt O94782+Q8TAF3)
# Test: Inhibitors of USP1/UAF1: SAR in USP1/UAF1 diubiquitin SDS-PAGE gel assay
# Details: purified USP1/UAF1, K63 diubiquitin cleavage, at 11 µM, active compounds read high
# Source text: Deubiquitinating enzymes (DUBs) are a class of enzymes that can cleave isopeptide bond formed between the C-terminal carboxylate of ubiquitin and a lysine side-chain amino group on the target protein. Among them, ubiquitin specific proteases (USPs) constitute the largest DUB family. Human USPs are emerging as promising targets for pharmacological intervention because of their connection to a number of human diseases, including prostate, colon and breast cancer (1, 2), pediatric acute lymphoblastic leukemia (3), and familial cylindromatosis (4). The advantage of inhibiting USPs lies in the potential specificity of therapeutic intervention that can lead to better efficacy and reduce nonspecific side effects. In a collaboration between the University of Delaware and the NIH Chemical Genomics Center, a high-throughput screen assay was developed to screen for USP1/UAF1 inhibitors (5). This assay is a orthogonal assay that tested for activity in a USP1/UAF1 diubiquitin SDS-PAGE gel assay. NIH Chemical Genomics Center [NCGC] […]
# The inhibition assay contains 100 nM for USP1/UAF1, 2 microM K63 linked diubiquitin, and inhibitors at varied concentrations (0.08 microM - 114 microM). […] The intensity of the individual diubiquitin and monoubiquitin band was quantified using Quantity One 4.3.1 (Biorad, Hercules, CA). The percentage of the conversion was determined and used to calculate the reaction rate. […]
# Ubiquitin carboxyl-terminal hydrolase 1 (Homo sapiens) + WD repeat-containing protein 48 (Homo sapiens), sequence (O94782 whole entry, looked up): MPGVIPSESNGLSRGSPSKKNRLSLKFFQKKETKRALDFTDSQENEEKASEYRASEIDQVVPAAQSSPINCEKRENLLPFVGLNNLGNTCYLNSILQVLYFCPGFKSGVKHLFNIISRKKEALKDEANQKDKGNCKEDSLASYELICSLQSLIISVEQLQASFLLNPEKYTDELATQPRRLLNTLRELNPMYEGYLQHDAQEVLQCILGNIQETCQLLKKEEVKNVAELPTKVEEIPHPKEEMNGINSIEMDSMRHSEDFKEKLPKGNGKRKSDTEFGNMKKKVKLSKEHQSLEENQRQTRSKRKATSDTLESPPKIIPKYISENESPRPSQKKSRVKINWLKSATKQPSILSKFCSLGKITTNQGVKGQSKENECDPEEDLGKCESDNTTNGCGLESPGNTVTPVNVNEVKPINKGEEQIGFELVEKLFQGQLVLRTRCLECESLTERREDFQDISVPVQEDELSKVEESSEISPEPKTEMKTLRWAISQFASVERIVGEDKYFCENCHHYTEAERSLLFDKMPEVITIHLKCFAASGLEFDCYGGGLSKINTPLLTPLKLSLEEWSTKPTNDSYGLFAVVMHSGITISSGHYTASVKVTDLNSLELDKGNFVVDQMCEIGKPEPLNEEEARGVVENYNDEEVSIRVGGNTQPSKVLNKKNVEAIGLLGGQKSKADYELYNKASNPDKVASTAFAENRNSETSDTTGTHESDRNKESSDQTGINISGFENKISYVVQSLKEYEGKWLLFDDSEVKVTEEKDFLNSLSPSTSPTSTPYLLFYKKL
# Ubiquitin carboxyl-terminal hydrolase 1 (Homo sapiens) + WD repeat-containing protein 48 (Homo sapiens), sequence (Q8TAF3 whole entry, looked up): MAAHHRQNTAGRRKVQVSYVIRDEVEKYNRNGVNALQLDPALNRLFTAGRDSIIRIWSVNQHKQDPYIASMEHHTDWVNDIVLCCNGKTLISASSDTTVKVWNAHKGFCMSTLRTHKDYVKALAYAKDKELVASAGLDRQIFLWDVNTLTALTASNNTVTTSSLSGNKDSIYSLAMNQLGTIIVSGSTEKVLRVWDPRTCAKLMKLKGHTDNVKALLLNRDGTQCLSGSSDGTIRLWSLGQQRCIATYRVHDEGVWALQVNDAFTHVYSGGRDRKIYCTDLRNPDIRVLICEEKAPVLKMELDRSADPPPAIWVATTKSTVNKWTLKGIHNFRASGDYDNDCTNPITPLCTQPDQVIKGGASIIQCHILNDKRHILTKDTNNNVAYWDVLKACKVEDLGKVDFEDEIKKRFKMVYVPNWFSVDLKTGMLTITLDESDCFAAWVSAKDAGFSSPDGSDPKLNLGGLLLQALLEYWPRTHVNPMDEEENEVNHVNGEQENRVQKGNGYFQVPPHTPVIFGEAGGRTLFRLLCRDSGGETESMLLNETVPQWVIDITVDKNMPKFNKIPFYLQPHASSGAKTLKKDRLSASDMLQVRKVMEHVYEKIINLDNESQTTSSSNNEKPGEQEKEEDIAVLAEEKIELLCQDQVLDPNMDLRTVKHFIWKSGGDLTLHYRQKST
row,SMILES,inhibition
1,Cc1cnc(-c2ccccc2C(C)C)nc1NCc1ccc(-n2ccnn2)cc1,98.5% (active)
